Assay results taken from PubChem BioAssay AID1460 (National Center for Advancing Translational Sciences (NCATS), 2008).
Among all 270,000 compounds or so, about 5,800 (2.1%) were called active. Not shown: some 16% with an inconclusive outcome. Many of the other results were omitted from the sample, so actives are more common in it than they were. A number with no mark means an inactive call. Calls follow the shape of the dose curve; as a rule, active = well fitted inhibition curve with a large enough effect; inconclusive = small, poorly fitted or top-dose-only effect; inactive = flat fitted curve, though single readings scatter.
% is scaled to controls: 0 for no effect and ±100 for the full control effect; potency is read from the fitted curve at half-maximal effect.
Also: nearly all actives have a fitted effect of over 55% in size.

These compounds were tested against Microtubule-associated protein tau (Homo sapiens) (UniProt P10636) (assay: qHTS for Inhibitors of Tau Fibril Formation, Thioflavin T Binding). Details: recombinant tau K18 P301L (four-repeat tau fragment), heparin-induced fibrillization, ThT fluorescence; series mostly up to 57.4 µM; activity, negative = inhibition: at the top concentration.
Sequence of Microtubule-associated protein tau (Homo sapiens) (P10636 561-689 P618L limits assumed): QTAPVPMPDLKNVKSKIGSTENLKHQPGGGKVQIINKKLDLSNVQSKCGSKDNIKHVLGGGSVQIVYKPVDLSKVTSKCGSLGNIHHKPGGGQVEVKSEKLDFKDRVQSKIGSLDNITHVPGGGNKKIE
Procedure, shortened: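 Recombinant human tau K18 fragment […] carrying P301L, 15 uM unlabeled plus 0.24 uM Alexa 594-labeled, was fibrillized with 20 uM heparin in 100 mM sodium acetate pH 7 for 6 hr at 37 C; 30 uM ThT fluorescence read after 1 hr.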
In the case of `COc1cccc(CNCc2c(C(=O)O)n(Cc3ccc(C)cc3)c3cc(C)ccc23)c1OC`, the “activity, negative = inhibition” value is reported as -6.73%.
With `CCn1cc(C(=O)NCc2ccc(C)cc2)c(=O)c2cc(S(=O)(=O)N3CCc4ccccc4C3)ccc21` the “activity, negative = inhibition” value was 8.86%.
For `CCC(C)Cn1c(O)cc2nn(-c3nc4ccccc4s3)c(=O)c-2c1C` (stereo unspecified), the Potency was 31.6 µM (active).
With `COCCNC(=O)CCCN1C(=O)c2ccccc2Sc2ncccc21` the “activity, negative = inhibition” value was -0.918%.
With `COc1ccc(N2CCN(c3ccc([N+](=O)[O-])nc3)CC2)cc1` the Potency was 1.41 µM (active).
With `CC(=O)N/C(=C/c1ccc(Cl)cc1)C(=O)NCCc1c[nH]c2ccccc12` the “activity, negative = inhibition” value was -12.8%.
In the case of `O=C(N/N=C/c1ccc(Cl)cc1)c1nc2ccc([N+](=O)[O-])cc2c(=O)[nH]1`, the Potency is reported as 15.8 µM (active).
`CC1=C/C(=N\OS(=O)(=O)c2ccccc2)C=CC1=O` was tested, and the Potency was 3.16 µM (active).
`COc1ccc(-c2nc3ccccc3o2)cc1NC(=O)c1cc([N+](=O)[O-])ccc1N1CCOCC1` was tested, and the “activity, negative = inhibition” value was -9.81%.
`O=C(CSc1nc2c(c(=O)[nH]1)CN(Cc1ccc(F)cc1)CC2)Nc1ccccc1Cl` was tested, and the “activity, negative = inhibition” value was -3.93%.
For `CCc1nn(CCCC(=O)NCc2ccc(C)cc2)c(=O)c2cc3occc3n12`, the “activity, negative = inhibition” value was -5.1%.
In the case of `O=C(CCCN1C(=O)/C(=C\c2ccccc2)SC1=S)Nc1ccccc1O`, the “activity, negative = inhibition” value is reported as -12.1%.
For `CCC1=C/C(=C\c2ccc3c(c2)OCO3)C(=O)S1`, the Potency was 15.8 µM (active).
With `Cc1ccc2c(c1)N(C(=O)CCC(=O)NCc1ccccc1F)CC(C)O2` (stereo unspecified) the “activity, negative = inhibition” value was 3.16%.
For `O=C(NNc1c2ccccc2nc2ccccc12)c1cc2ccccc2cc1O`, the Potency was 2 µM (active).
With `Cc1ccccc1C(=O)Nc1cc(C)c(O)c(-c2nc3ccccc3o2)c1` the “activity, negative = inhibition” value was -2.98%.
`Cc1cccc(S(=O)(=O)CC(=O)Nc2nc(-c3ccccc3)cs2)c1` was tested, and the “activity, negative = inhibition” value was -17.8%.
`Cc1c(N=Nc2ccc(N(C)C)cc2)c(=O)n(-c2ccccc2)n1C` was tested, and the Potency was 15.8 µM (active).
`CC1=C(C(=O)Nc2ccccc2)C(c2ccco2)C(C#N)=C(SCC(N)=O)N1` (stereo unspecified) was tested, and the “activity, negative = inhibition” value was -17.1%.
With `Cc1ccc(NC(=O)CSc2nc3c(c(=O)[nH]2)CN(Cc2ccc4c(c2)OCO4)CC3)cc1C` the “activity, negative = inhibition” value was 5.2%.
For `CCOc1ccc(NC(=O)c2c(NCc3cccc(OC)c3OC)sc3c2CCC3)cc1`, the “activity, negative = inhibition” value was -8.9%.
`COc1ccccc1N1CCN(c2ncnc3onc(-c4ccc(F)cc4)c23)CC1` was tested, and the “activity, negative = inhibition” value was -11%.
`CCCn1c2ccccc2c2cnn(CC(=O)NCCCN3CCCCC3CC)c(=O)c21` (stereo unspecified) was tested, and the “activity, negative = inhibition” value was -11.7%.
With `CCOC(=O)C1CCC(CN(Cc2ccc(OC)cc2)S(=O)(=O)c2ccc(F)c(C(=O)Nc3cc(C)ccc3C)c2)CC1` (stereo unspecified) the “activity, negative = inhibition” value was -2.42%.
`CCc1ccc2ncc3c(-c4ccc(C)cc4)nn(CC(=O)NCc4ccccc4)c3c2c1` was tested, and the “activity, negative = inhibition” value was -6.61%.
`Cc1cc(C)cc(NC(=O)Cn2nc(N3CCN(c4ccccc4)CC3)ccc2=O)c1` was tested, and the “activity, negative = inhibition” value was -11.4%.
In the case of `Cc1ccc2cccc(NC(=O)c3ccc(OC(C)C)cc3)c2n1`, the “activity, negative = inhibition” value is reported as 2.4%.
With `CCc1cccc(NC(=O)Cn2nc(CC)n3c(cc4cc(C)ccc43)c2=O)c1` the “activity, negative = inhibition” value was 6.72%.
With `O=C(CCC1N=C2c3ccccc3N=C(SCc3ccccc3F)N2C1=O)NCCc1ccccc1` (stereo unspecified) the “activity, negative = inhibition” value was -10.8%.
For `O=C1/C(=C\c2cccnc2)CN(Cc2ccccc2)C/C1=C\c1cccnc1`, the Potency was 14.1 µM (active).
`Cc1ccc(S(=O)(=O)c2c(Nc3cccc(Cl)c3)sc(C(=O)c3ccc4c(c3)OCO4)c2N)cc1` was tested, and the “activity, negative = inhibition” value was -3.94%.
In the case of `NNc1nc2c(Cl)cccc2s1`, the Potency is reported as 22.4 µM (active).
For `C(=N\N1CCN(c2ccccn2)CC1)/C1=C(N2CCOCC2)C(=C/c2ccccc2)/CC1`, the Potency was 11.2 µM (active).
`O=S(=O)(NCCS(=O)(=O)N1CCN(c2ccccc2)CC1)c1ccc(Cl)cc1` was tested, and the “activity, negative = inhibition” value was -4.85%.
With `CC(=O)Oc1c2c(c3c(c1CC=C(C)C)O[C@@]14C(=CC5CC1C(C)(C)OC4(C/C=C(\C)C(=O)O)C5=O)C3=O)OC(C)(CCC=C(C)C)C=C2` (stereo partly specified) the Potency was 31.6 µM (active).
`Cc1ccc(Cc2nc3ccccc3nc2SCC(=O)Nc2cccc(C(F)(F)F)c2)cc1` was tested, and the “activity, negative = inhibition” value was 2.29%.
For `CCc1ccc(NC(=O)c2nn(-c3ccc(C)cc3)c(=O)n(C)c2=O)cc1`, the “activity, negative = inhibition” value was -10.4%.
For `CCOc1cccc(CNC(=O)c2ccc(N3CCCC3)c(NC(=O)Nc3ccccc3CC)c2)c1`, the “activity, negative = inhibition” value was 7.65%.
In the case of `Cc1nc2ccc(S(=O)(=O)N(CC(=O)Nc3ccc(F)cc3)Cc3ccccc3)cc2s1`, the “activity, negative = inhibition” value is reported as -5.37%.
For `Cc1ccc(CNC(=O)CSc2c(C)cnc3c2c(=O)n(C)c(=O)n3C)cc1`, the “activity, negative = inhibition” value was -3.11%.
For `Cc1cc(/C=C2/C(=N)N3C(=NC2=O)SN=C3S(C)(=O)=O)c(C)n1-c1ccccc1`, the “activity, negative = inhibition” value was -16.2%.
With `CC(CCO)Nc1nc2c([nH]1)c(=O)n(C)c(=O)n2C` (stereo unspecified) the “activity, negative = inhibition” value was -1.07%.
With `Cc1ccccc1Nc1c(-c2ccccc2)nc2ncccn12` the “activity, negative = inhibition” value was -8.46%.
`COc1ccc(C/C(C)=N/NC(=O)c2cc(C)oc2C)cc1` was tested, and the “activity, negative = inhibition” value was -14.5%.
`CNc1nc(-c2ccccc2OC)nc2ccccc12` was tested, and the “activity, negative = inhibition” value was -7.91%.
For `CCOCCCNC(=O)c1cc2c(=O)n3ccccc3nc2s1`, the “activity, negative = inhibition” value was -11.4%.
In the case of `Cc1cccn2c(=O)c(C(=O)NC(C)c3ccccc3)cnc12` (stereo unspecified), the “activity, negative = inhibition” value is reported as 5.77%.
In the case of `COC(=O)c1[nH]c2ccccc2c1NS(=O)(=O)c1ccc(OC)cc1OC`, the “activity, negative = inhibition” value is reported as -2.82%.
For `Cc1cccc(C(=O)N2CCc3cc(CNC(=O)Cc4ccc(F)cc4)ccc32)c1`, the “activity, negative = inhibition” value was -7.2%.
`Cc1nc(NNC(=O)c2ccccc2)cc(-c2ccccc2)n1` was tested, and the “activity, negative = inhibition” value was -2.19%.
For `O=C(CSc1nc2c(c(=O)[nH]1)CN(Cc1ccc3c(c1)OCO3)CC2)Nc1cc(F)ccc1F`, the “activity, negative = inhibition” value was -17.2%.
